Our source for the Potency values is PubChem BioAssay (NCATS).

The source made the active and inactive calls. Where a call stands in place of a potency, no number is given. Calls follow the shape of the dose curve; as a rule, active = well fitted cell-killing curve with a large enough effect; inconclusive = small, poorly fitted or top-dose-only effect, or effect the other way; inactive = flat fitted curve, though single readings scatter.
Potency is read from the fitted curve at half-maximal effect.

A short description of this experiment: MultiTox-Fluor Cytotoxicity Assay - LYMP1-003 - Dead Cells (AID 961). Also: nearly all actives have a fitted effect of over 70% in size. As to conditions: LYMP1-003 lymphoblastoid cells, dead-cell protease fluorescence; series mostly up to 92.2 µM. An excerpt: NIH Chemical Genomics Center [NCGC]
NIH Molecular Libraries Screening Centers Network [MLSCN]
National Institutes of Environmental Health Sciences [NIEHS]
National Toxicology Program [NTP]
We have developed a 1536-well cell-based assay for quantitative high throughput screening (qHTS) against a number of cell lines to determine in vitro cytotoxicity of small molecules. This particular assay uses a human lymphoblastoid cell line (LYMP1-003) purchased from Coriell Institute.
NCGC Assay Protocol Summary:
The MultiTox-Fluor Cytotoxicity Assay (Promega) is a homogeneous method to simultaneously measure the relative number of live and dead cells in culture by detecting changes in cell membrane integrity. There are two fluorogenic peptide substrates in the assay reagent. Viable cells are determined when the cell-permeant substrate (GF-AFC) enters the cell and is cleaved by protease from live cells resulting in liberated fluorophore. This live-cell protease activity restricted to viable cells is proportional to cell number. The dead cells are determined by using fluorogenic cell-impermeant peptide substrate (bis-AAF-R110) which cleaved by dead cell proteases leaking from damaged cell membrane.
Using the MultiTox-Fluor Cytotoxicity Assay, the relative number of dead cells was measured in the lymphoblastoid cell line with complete culture medium following compound treatment for 16 hours. The assay was performed in opaque black Kalypsys 1536-well plates. In the screen, tetraoctylammonium bromide was used as positive control. Library compounds were measured for their ability to cause acute toxicity in the cell line, as reflected by an increase in dead cell protease activity, in a concentration-dependent manner. Data were normalized to the controls for basal activity (DMSO only) and 100% stimulation (15 uM tetraoctylammonium bromide). AC50 values were determined from concentration-response data modeled with the standard Hill equation.
qHTS protocol for MultiTox-Fluor Cytotoxicity assay
[Step] [Parameter] [Value] [Description]
1. Reagent; 5 uL; 2500 lymphoblastoid cells/well
2. Time; 5 hr; 37 C incubation
4. Controls; 23 nL; Tetraoctylammonium bromide 6.4pM to 92 uM
5. Time; 16 hr; 37 C incubation
6. Reagent; 5 uL; MuliTox-Fluor Assay reagent
7. Time; 60 min; Room Temperature
8. Detection; dead-cell fluorescence (Ex/Em=485/520); EnVision plate reader
Keywords: cytotoxicity, lymphoblastoid cell line, fluorescence, NTPHTS, NTPHTS_NCGC, NIEHS, EPA, DSSTox, MLSMR, MLSCN, NIH Roadmap, qHTS, NCGC
With `CC(=O)Nc1ccc(C(=O)CCl)cc1`, the Potency was 25.1 µM (active).
In the case of `CCC(C)Nc1ccc(NC(C)CC)cc1` (stereo not drawn), the Potency was 12.6 µM (active).
As for `CCCCCC/C(C=O)=C\c1ccccc1`, the Potency result is “inactive”.
For `O=C1OC(O)C(C(Cl)Cl)=C1Cl` (stereo not drawn), the Potency is 63.1 µM (active).
Turning to `O=C(/C=C/c1ccc(O)c(O)c1)OC1C[C@](O)(C(=O)O)C[C@@H](O)[C@H]1O` (stereo partly drawn), the Potency entry is “inactive”.
The result for `CCCCCCCC[N+](CCCCCCCC)(CCCCCCCC)CCCCCCCC` reads 10 µM (active); that for `ClC1=C(Cl)C(Cl)(Cl)C(Cl)=C1Cl`, “inactive”.
The result for `Cc1cc(O)c(C(C)(C)C)cc1Sc1cc(C(C)(C)C)c(O)cc1C` reads 31.6 µM (active); that for `C=C(C)c1ccccc1`, “inactive”; that for `Cc1cccc(O)c1C`, “inactive”.
Take `O=[N+]([O-])c1cc([N+](=O)[O-])c2ccc(S(=O)(=O)O)cc2c1O`: the Potency result is “inactive”.
With `c1ccc2c(c1)ccc1cc3c(ccc4ccccc43)cc12`, the Potency entry is “inactive”.
On to `C=CC(=O)OCCOCCOC(=O)C=C`, for which the Potency is 20 µM (active).
Turning to `O=C=Nc1ccc(Cc2ccc(N=C=O)cc2)cc1`, the Potency entry is “inactive”.
As to `CN(C)c1ccc(C2(c3ccc(N(C)C)cc3)OC(=O)c3cc(N(C)C)ccc32)cc1`, the Potency result was “inactive”.
`CN1[C@H]2CC(OC(=O)[C@H](CO)c3ccccc3)C[C@H]1[C@H]1O[C@H]12` (stereo partly drawn): the Potency result was “inactive”.
In the case of `c1ccc2c(c1)-c1cccc3c1c-2cc1ccccc13`, the Potency entry is “inactive”.
Take `CNc1ccc(O)cc1`: the Potency was 12.6 µM (active).
The result for `Nc1ccc2cc3ccccc3cc2c1` reads “inactive”; that for `O=C(OCC(COC(=O)c1ccccc1)(COC(=O)c1ccccc1)COC(=O)c1ccccc1)c1ccccc1`, “inactive”; that for `CO[C@H]1/C=C/O[C@@]2(C)Oc3c(C)c(O)c4c(O)c(c5c(c4c3C2=O)NC2(CCN(CC(C)C)CC2)N=5)=NC(=O)/C(C)=C\C=C\[C@H](C)[C@H](O)[C@@H](C)[C@@H](O)[C@@H](C)[C@H](OC(C)=O)[C@@H]1C`, “inactive”.
As to `Cc1cc(Nc2ccc(O)cc2)ccc1N`, the Potency result is “inactive”.
Turning to `O=Cc1ccc(Cl)c(Cl)c1`, the Potency result is “inactive”.
